Data reported in PubChem BioAssay AID1159580 (chemical genetic matrix, 2015).
Values joined by “and” are separate entries in the source; they are usually repeats but may differ in a detail not shown here. Equal entries are not always repeated. In all, about 5,500 compounds went through this assay and about 2,000 (36%) were called active. Inconclusive results (about 18%) are left out. No stated cut-off is given here; in the data, active means normalized growth mostly below about 0.91 (no sharp cut-off); inconclusive means no clear call, values can overlap the other calls; inactive means mostly above about 0.92. Some of the results follow.

Experiment: chemical genetic growth profiling, strain panel (AID 1159580);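 further: tested at 20 µM; growth read once vehicle control cultures reached saturation at 30 °C; 1 = growth at the plate median or of vehicle wells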
Conditions: S. cerevisiae deletion strains, growth OD

Measured: normalized growth

C[C@@H]1CC(Cl)CC[C@H]1C(=O)OC(C)(C)C (some centres not stated)
inactive: locus YAL013W, strain DEP1, stronger effect = lower value 0.987 | locus YAL021C, strain ccr4, stronger effect = lower value 1.02 | locus YAL026C, strain drs2, stronger effect = lower value 0.973 | locus YAL030W, strain snc1, stronger effect = lower value 0.982 | locus YBL061C, strain skt5, stronger effect = lower value 0.983 | locus YBR009C, strain hhf1, stronger effect = lower value 0.948 | locus YBR021W, strain FUR4, stronger effect = lower value 0.976 | locus YBR023C, strain chs3, stronger effect = lower value 0.98 | locus YBR171W, strain sec66, stronger effect = lower value 0.979 | locus YBR229C, strain ROT2, stronger effect = lower value 0.992 | locus YBR231C, strain swc5, stronger effect = lower value 0.986 | locus YBR279W, strain paf1, stronger effect = lower value 0.993 | locus YCL011C, strain gbp2, stronger effect = lower value 0.979 | locus YCL016C, strain dcc1, stronger effect = lower value 0.98 | locus YCL029C, strain bik1, stronger effect = lower value 0.98 | locus YCL061C, strain MRC1, stronger effect = lower value 0.983 | locus YCL069W, strain vba3, stronger effect = lower value 0.985 | locus YCR088W, strain abp1, stronger effect = lower value 0.987 | locus YDL005C, strain med2, stronger effect = lower value 0.991 | locus YDL035C, strain GPR1, stronger effect = lower value 0.995 | locus YDL040C, strain nat1, stronger effect = lower value 0.982 | locus YDL074C, strain BRE1, stronger effect = lower value 0.948 | locus YDL101C, strain DUN1, stronger effect = lower value 0.985 | locus YDL134C, strain PPH21, stronger effect = lower value 0.997 | locus YDL185W, strain tfp1, stronger effect = lower value 0.952 | locus YDL192W, strain arf1, stronger effect = lower value 0.983 | locus YDR001C, strain nth1, stronger effect = lower value 0.976 | locus YDR069C, strain doa4, stronger effect = lower value 0.97 | locus YDR101C, strain arx1, stronger effect = lower value 0.969 | locus YDR137W, strain rgp1, stronger effect = lower value 0.93 | locus YDR150W, strain NUM1, stronger effect = lower value 0.984 | locus YDR159W, strain sac3, stronger effect = lower value 0.915 | locus YDR162C, strain NBP2, stronger effect = lower value 0.992 | locus YDR195W, strain ref2 0.961 | locus YDR297W, strain sur2, stronger effect = lower value 0.981 | locus YDR318W, strain mcm21, stronger effect = lower value 0.988 | locus YDR334W, strain swr1, stronger effect = lower value 0.978 | locus YDR335W, strain msn5, stronger effect = lower value 0.981 | locus YDR388W, stronger effect = lower value 0.994 | locus YDR392W, strain spt3, stronger effect = lower value 0.774 | locus YDR502C, strain sam2, stronger effect = lower value 0.992 | locus YEL003W, strain gim4, stronger effect = lower value 0.976 | locus YEL037C, strain rad23, stronger effect = lower value 0.983 | locus YEL061C, strain CIN8 (second series), stronger effect = lower value 0.984 | locus YEL061C, strain CIN8, stronger effect = lower value 0.989 | locus YER015W, strain faa2, stronger effect = lower value 0.986 | locus YER016W, strain bim1, stronger effect = lower value 0.975 | locus YER110C, stronger effect = lower value 0.986 | locus YER111C, strain swi4, stronger effect = lower value 0.964 | locus YER155C, strain BEM2 (second series), stronger effect = lower value 0.956 | locus YER155C, strain BEM2, stronger effect = lower value 0.997 | locus YER167W, strain BCK2, stronger effect = lower value 0.993 | locus YFR010W, strain ubp6, stronger effect = lower value 0.98 | locus YGL078C, strain dbp3, stronger effect = lower value 0.983 | locus YGL086W, strain mad1, stronger effect = lower value 1 | locus YGL167C, strain pmr1, stronger effect = lower value 0.973 | locus YGL173C, strain kem1, stronger effect = lower value 0.968 | locus YGL227W, strain vid30, stronger effect = lower value 0.988 | locus YGL240W, strain doc1, stronger effect = lower value 0.978 | locus YGL248W, strain PDE1, stronger effect = lower value 0.995 | locus YGL253W, strain hxk2, stronger effect = lower value 0.969 | locus YGR078C, strain PAC10, stronger effect = lower value 0.971 | locus YGR135W, strain pre9, stronger effect = lower value 0.988 | locus YGR229C, strain SMI1, stronger effect = lower value 0.909 | locus YGR252W, strain gcn5, stronger effect = lower value 1.19 | locus YHR013C, strain ard1, stronger effect = lower value 0.95 | locus YHR027C, strain rpn1, stronger effect = lower value 0.981 | locus YHR030C, strain SLT2, stronger effect = lower value 0.982 and 1.01 | locus YHR079C, strain IRE1 (second series), stronger effect = lower value 0.985 | locus YHR079C, strain IRE1, stronger effect = lower value 1.01 | locus YHR094C, strain hxt1, stronger effect = lower value 0.972 | locus YHR129C, strain ARP1, stronger effect = lower value 0.985 | locus YHR142W, strain chs7, stronger effect = lower value 1.01 | locus YHR200W, strain rpn10, stronger effect = lower value 0.997 | locus YIL066C, strain RNR3, stronger effect = lower value 0.995 | locus YIL073C, strain SPO22, stronger effect = lower value 0.96 | locus YIL125W, strain kgd1, stronger effect = lower value 0.987 | locus YIR030C, strain dcg1, stronger effect = lower value 0.993 | locus YJL092W, strain hpr5, stronger effect = lower value 0.984 | locus YJL095W, strain BCK1 (second series), stronger effect = lower value 0.984 | locus YJL095W, strain BCK1, stronger effect = lower value 1 and 1.01 | locus YJL115W, strain asf1, stronger effect = lower value 0.993 | locus YJL129C, strain trk1, stronger effect = lower value 0.975 | locus YJL134W, strain LCB3, stronger effect = lower value 0.99 | locus YJL154C, strain vps35, stronger effect = lower value 0.98 | locus YJL164C, strain tpk1, stronger effect = lower value 1 | locus YJL166W, strain qcr8, stronger effect = lower value 0.986 | locus YJL168C, strain set2, stronger effect = lower value 0.979 | locus YJL187C, strain SWE1 (second series), stronger effect = lower value 0.975 | locus YJL187C, strain SWE1, stronger effect = lower value 0.986 | locus YJR043C, strain POL32, stronger effect = lower value 0.977 | locus YJR066W, strain TOR1, stronger effect = lower value 0.939
